# Compound activity from PubChem BioAssay.
# Hits are enriched below; roughly 3.9% of the tested compounds scored in any of these assays.
# FBA Mtb inh = Mtb fructose-bisphosphate aldolase inhibition. actives 2.3% (n = 360,000). AID 588726. inhibition, % at 1 µM. P9WQA3. purified M. tuberculosis FBA, fluorescence read-out; in the data active means inhibition above about 27%
# Target sequence (P9WQA3 whole entry, looked up): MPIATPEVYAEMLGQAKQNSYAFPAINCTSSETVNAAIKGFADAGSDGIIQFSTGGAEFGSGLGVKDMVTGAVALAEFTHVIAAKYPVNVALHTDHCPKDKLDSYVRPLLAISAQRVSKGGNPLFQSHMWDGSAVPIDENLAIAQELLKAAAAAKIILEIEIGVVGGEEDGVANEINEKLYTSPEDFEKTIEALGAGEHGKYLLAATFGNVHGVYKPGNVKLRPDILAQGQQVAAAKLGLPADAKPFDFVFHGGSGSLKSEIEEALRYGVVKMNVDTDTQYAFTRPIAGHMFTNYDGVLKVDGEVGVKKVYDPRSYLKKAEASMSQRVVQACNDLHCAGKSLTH
# BH1578 lux ind = inducers of Vibrio cholerae quorum light production without autoinducers. activation, % at 18.7 µM. actives 0.16% (n = 350,000). AID 588436. V. cholerae BH1578 lux reporter, luminescence, 6 h; in the data active means activation mostly above about 9.7%, no sharp cut-off
# GDH-TPI inh = counter-screen for M. tuberculosis FBA inhibitors: GDH-TPI coupled enzymes; inhibition, % at 4.8 µM; GDH-TPI coupled enzyme counterscreen, NADH absorbance; actives 1.2% (n = 360,000); AID 588335
# CCHF vOTU inh-1 = blocks the CCHF virus ovarian tumor domain protease; CCHFV vOTU protease, Pep-AMC fluorescence; inhibition, % at 11.5 µM; actives 0.55% (n = 370,000)
# CCHF vOTU inh-2 = CCHFV vOTU protease inhibition, confirmation; shares compounds with CCHF vOTU inh-1; inhibition, % at 11.5 µM; Recombinant CCHFV vOTU, Pep-AMC fluorescence; AID 686976; actives 17% (n = 1,900)
# Numbers stand for hits; . = inactive; / = no result shown. Unless noted, no stated cut-off is given here; in the data, active means inhibition above about 30%; inactive means the rest.
SMILES,FBA Mtb inh,BH1578 lux ind,GDH-TPI inh,CCHF vOTU inh-1,CCHF vOTU inh-2
COCCn1c(-c2ccc(Cl)cc2)cnc1SCC(=O)NCCc1ccc(OC)c(OC)c1,.,.,.,30,.
O=C(NC1(O)C(=O)c2ccccc2C1=O)c1ccc(C(F)(F)F)cc1,.,.,.,81,35
Cc1ccc(-c2ccc(=O)[nH]n2)cc1,.,.,.,.,/
CCCCN(C)C(=O)c1ccc(Nc2nc(C(N)Cc3ccc(C(F)(F)F)cc3)cs2)nc1 (stereo not given),.,.,.,32,.
Cc1nc2sccn2c(=O)c1S(=O)(=O)NCCc1ccc(Cl)cc1,.,.,.,.,/
COc1cc(/C(C)=N/NC(=O)CSc2nncn2C)ccc1OCc1ccccc1Cl,.,.,.,.,/
C[C@@H]1CN(c2ccc(N3CCN(C(=O)OC(C)(C)C)C[C@@H]3C)cc2C#N)C[C@H](C)O1,/,/,/,41,.
O=C(COC(=O)c1ccc([N+](=O)[O-])s1)Nc1ccc(Cl)cn1,.,.,.,40.9,51.1
COc1ccc(CCNC(=O)CSc2nc(N)c(C#N)c(-c3cccs3)c2C#N)cc1OC,.,.,.,32,.
CC1(C(=O)NCc2cccc3ccccc23)CCN1Cc1ccc(OC(F)(F)F)cc1 (stereo not given),.,.,.,34,.
O=C(NOCc1cscn1)Nc1ccccc1,.,.,.,.,/
CCCOc1ccc(N)cc1N,.,.,.,84.8,.
Cc1ccc(NC(=O)Cc2ccc(Cl)c(Cl)c2)cc1S(=O)(=O)N(C)C,.,.,.,30,.
Cc1c(OCC(=O)Nc2cccnc2)ccc2c3c(c(=O)oc12)CCC3,.,.,.,.,/
COC(=O)c1sc2nc3c(cc2c1N)COC(C)(C)C3,.,.,.,.,/
CC1(C(=O)Nc2ccc(F)cc2F)CCN1C(=O)CCC1CCCC1 (stereo not given),.,.,.,32.7,.
C/C(=N\NC(=O)Cn1c(-c2ccccn2)nc2ccccc21)c1ccccc1,.,.,.,.,/
O=C1OC(Nc2ccc(Br)cn2)c2ccccc21 (stereo not given),.,.,.,.,/
CS(=O)(=O)N(Cc1ccccc1)c1ccc(C(=O)NCC2CCCO2)cc1 (stereo not given),.,.,.,35.0,.
CCCCn1c(N)c(N(CC(C)C)C(=O)c2cccs2)c(=O)[nH]c1=O,.,.,.,38.9,.
CN1c2ccccc2C(O)=C(C(=O)Nc2ccccc2)S1(=O)=O,.,.,.,.,/
O=C(CSc1nnc(NC(=O)c2ccccc2Cl)s1)Nc1ccc2c(c1)oc1ccccc12,/,/,/,.,/
COc1ccccc1CNC(=O)C(=O)NCC1OCCN1C(=O)c1cccs1 (stereo not given),.,.,.,.,/
CCOC(=O)C(=O)C1=C(N2CCOCC2)/C(=C\c2ccc(F)cc2)CC1,.,.,.,.,/
O=S(=O)(c1cccc(-c2cn3cc(Cl)ccc3n2)c1)N1CCOCC1,.,.,.,.,/
SMILES,FBA Mtb inh,BH1578 lux ind,GDH-TPI inh,CCHF vOTU inh-1,CCHF vOTU inh-2
CCN(CC)c1ccc(/C=N/Nc2ccc(C)cc2)c(O)c1,.,.,.,.,/
COC(=O)[C@]12C[C@H](CC(=O)NCc3ccccc3)C(=O)N(Cc3ccc4c(c3)OCO4)C1=C[C@H](C(C)(C)C)O[C@@H]2C,/,/,/,.,/
O=C(Oc1ccc2[nH]cc(CCN3C(=O)c4ccccc4C3=O)c2c1)c1ccco1,.,.,.,36,.
C/C(=N\NC(=O)c1ccccc1C)c1cccc([N+](=O)[O-])c1,.,.,.,.,/
C#CCN1C(=O)C(O)(CC(=O)/C=C/C=C/c2ccccc2)c2ccccc21 (stereo not given),.,.,.,.,/
O=c1c2ccccc2nc(/C=C/c2ccc3c(c2)OCO3)n1CCCO,.,.,.,/,/
Cc1ccc(C)c(S(=O)(=O)Nc2ccc(O)c3ccccc23)c1,.,.,.,62,.
CCCCCCCCCCCCCCCCn1cc[n+](C)c1,.,.,.,39,50
CC(NC(=O)C(NC(=O)C(Cc1c[nH]c2ccccc12)NC(=O)OC(C)(C)C)C(C)C)C(N)=O (stereo not given),.,.,.,.,/
O=C(CCNC(=O)c1ccc(Br)cc1)NC1CCCCCC1,.,.,.,36.7,.
COc1ccc(N2C(=O)/C(=C/N(C)C)NC2=S)cc1,.,.,.,.,/
